Source: PubChem BioAssay (EPA / NIEHS)
Active and inactive are the calls of the source. How the source made its calls: active means hit-call score of the fitted dose curve at least 0.9, where 1 is the maximum; inactive means score below 0.9.

test: CCTE_Mundy_HCI_Cortical_NOG_BPCount: CCTE's Neurite Outgrowth Assay in rat cortical cells for Branch Point Count, Mundy Lab (AID 2284237);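 on AC50: branch points counted about two days after chemical exposure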
Protocol: CCTE_Mundy_HCI_Cortical_NOG is a multiplexed, cell-based-readout assay that uses rat primary cortical cells with measurements taken at 50.33 hours after chemical dosing in a microplate: 96-well plate.CCTE_Mundy_HCI_Cortical_NOG_BPCount is one of four components of the CCTE_Mundy_HCI_Cortical_NOG assay. It measures neurite outgrowth related to the number of branch points using High Content Imaging of fluorescently labelled markers.[…] Using a type of morphology reporter, loss -of-signal activity can be used to understand developmental effects.
Exposure starts 2 hours post-plating by adding 10 ul of the working solution to 90 ul of media in the wells for a 1/10 dilution. Forty-eight hours after chemical treatment cells are fixed by direct addition of 100 ul of warm (37C) Dulbecco's phosphate buffered saline (DPBS) fixative solution containing 8% paraformaldehyde, 8% sucrose, and 0.1% of 3 mg/ml Hoechst 33342 into each well. Primary antibodies are prepared by dilution in Immunocytochemical Staining Buffer (ISB), 10X Dulbecco's PBS, 0.1% Saponin, 5% Bovine Serum Albumin, 0.5% NaN3 (Sodium Azide) and betaIII-tubulin (rabbit anti-betaIII-tubulin, 1:800) followed by Alexa Fluor-488 secondary (1:500) to label neuronal cell bodies and neurites. A Cellomics ArrayScan VTi HCS Reader is used for automated image acquisition and analysis of neurite outgrowth.

Compound | AC50 | outcome
CN(C)C(=S)SSC(=S)N(C)C | 0.055 µM (active) | –
CC(C)(C)c1ccc(CSc2cnn(C(C)(C)C)c(=O)c2Cl)cc1 | 0.00299 µM (active) | –
N#Cc1nn(-c2c(Cl)cc(C(F)(F)F)cc2Cl)c(N)c1S(=O)C(F)(F)F (centres undefined) | – | inactive
CO/C=C(/C(=O)OC)c1ccccc1Oc1cc(Oc2ccccc2C#N)ncn1 | 2.23 µM (active) | –
COC(=O)N(OC)c1ccccc1COc1ccn(-c2ccc(Cl)cc2)n1 | 0.116 µM (active) | –
Cc1ccc(-c2c(Cl)nc(C#N)n2S(=O)(=O)N(C)C)cc1 | 78 µM (active) | –
CCCCOC(=O)c1ccccc1C(=O)OCCCC | – | inactive
COP(N)(=O)SC (centres undefined) | – | inactive
CCCCNC(=O)n1c(NC(=O)OC)nc2ccccc21 | 10.3 µM (active) | –
C=CCC1=C(C)[C@@H](OC(=O)[C@@H]2[C@@H](C=C(C)C)C2(C)C)CC1=O | – | inactive
CNC(=O)ON=CC(C)(C)SC | – | inactive
C=CCC1=C(C)C(OC(=O)C2C(C=C(C)C)C2(C)C)CC1=O (centres undefined) | – | inactive
COP(=S)(OC)Oc1nc(Cl)c(Cl)cc1Cl | 24.1 µM (active) | –
C=CC1(C)OC(=O)N(c2cc(Cl)cc(Cl)c2)C1=O (centres undefined) | – | inactive
